# Experimental data reported in PubChem BioAssay (NCI).
# About 83,000 compounds went through this panel and 20% of them were active in at least one assay; those are over-represented in the sample as a whole.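 Cells were grown in 96-well plates and exposed to the test compound at a single concentration for 48 hours; results are reported as percent growth, with values below 10 considered active.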 The source made the active and inactive calls.
# Tested on: MDA-MB-468 breast
# Assay: NCI-60 one-dose screen, 48 h (100 = growth as untreated, 0 = no growth, -100 = all killed)
# Conditions: 10 µM unless noted
row,Compound,growth
1,COc1cccc(-c2nc3sccn3c2-c2ccnc(NCCCNS(=O)(=O)c3ccc(F)cc3)c2)c1,13.3% (inactive)
2,Nc1nc2c(nnn2C2CC(O)C(CO)O2)c(=O)[nH]1 (centres undefined),22.8% (inactive)
3,O=C1c2ccccc2C(=O)C1c1ccc(Br)cc1,115% (inactive)
4,COc1ccc(/C=N/NC(=O)c2ccc(S(C)(=O)=O)cc2)cc1OC,100% (inactive)
5,COCCn1cc(-c2csc(-c3cn(C)c4ccc(F)cc34)n2)c2cccnc21,21.3% (inactive)
6,N#CC1CCc2c(c(-c3cn[nH]c3C(F)(F)F)nc3c(F)cc4[nH]ncc4c23)C1 (centres undefined),-6.53% (active)
7,CC(=O)Nc1ccc(NC(=O)Nc2cccc(-c3nc(-c4ccc(NC(=O)c5cccnc5)cc4Cl)no3)c2)cc1C(F)(F)F,-84.7% (active)
8,CC(=O)N(C)c1ccc(Nc2ccc(Nc3ccc(N(C)C(C)=O)cc3)c3c2C(=O)c2ccccc2C3=O)cc1,30.9% (inactive)
9,CN(C)c1ccc(N=Cc2ccc(N3CCOCC3)cc2)cc1,57.5% (inactive)
10,Fc1ccc(-c2cn3c(nc4ccccc43)c(-c3ccccc3)n2)cc1,82.8% (inactive)
11,COc1cc(/C=N/Nc2ncnc3c2c(C)nn3-c2ccc(F)cc2)ccc1O,92% (inactive)
12,CCN1CCN(Cc2ccc(NC(=O)Nc3nc4ccc(Oc5ccnc(C(=O)NC)c5)cc4s3)cc2C(F)(F)F)CC1,-66.3% (active)
13,CC(O)Cn1cnc2c1c(=O)n(C)c(=O)n2C (centres undefined),78.5% (inactive)
14,CCCCCCCCC/C(=N\NC(=O)c1ccncc1)c1ccc(O)c(O)c1O,18.5% (inactive)
